What all share (conditions): mRNA level, 48 h; actives raise or lower the signal
Read-out in assay [1]: Alkaline Phosphatase, Placental (ALPP) gene, ALPP (gene 250)
Kind of assay: LTEA_HepaRG_ALPP: Life Technologies and Expression Analysis (LTEA) Assay for Alkaline Phosphatase, Placental (ALPP) gene using HepaRG (AID 2283468). An outline of the steps:
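ALPP transcript level, measured by qRT-PCR and normalized to three housekeeping genes (ACTB, GAPDH, POLR2A), after 48 h dosing of differentiated HepaRG in serum-free induction medium. Top concentration 100 uM with half-log dilutions (8 points, 0.5% DMSO, duplicates); bidirectional fitting relative to DMSO.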

Read-out in assay [2]: Bcl-2 (BAD) gene, BAD (gene 572)
In words: LTEA_HepaRG_BAD: Life Technologies and Expression Analysis (LTEA) Assay for Bcl-2 (BAD) gene using HepaRG (AID 2283469). An outline of the steps:
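Differentiated human HepaRG cells in serum-free induction medium were exposed in duplicate for 48 h to eight concentrations (top 100 uM, half-log steps, 0.5% DMSO). BAD mRNA was quantified by qRT-PCR normalised to ACTB, GAPDH and POLR2A, with bidirectional fitting versus DMSO.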

Read-out in assay [3]: Bcl-2 (BAX) gene, BAX (gene 581)
In words: LTEA_HepaRG_BAX: Life Technologies and Expression Analysis (LTEA) Assay for Bcl-2 (BAX) gene using HepaRG (AID 2283470). An outline of the steps: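 Differentiated HepaRG cells exposed 48 h in serum-free induction medium, eight half-log concentrations from 100 uM, in duplicate, 0.5% DMSO vehicle. BAX mRNA by TaqMan qRT-PCR, normalised to ACTB, GAPDH and POLR2A.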

Read-out in assay [4]: adenosine kinase (ADK) gene, ADK (gene 132)
In words: LTEA_HepaRG_ADK: Life Technologies and Expression Analysis (LTEA) Assay for adenosine kinase (ADK) gene using HepaRG (AID 2283471). An outline of the steps:
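Following 48 h exposure of HepaRG cells in 0.5% DMSO (top concentration 100 uM, duplicate wells), ADK mRNA induction or suppression was measured by qRT-PCR, normalised to ACTB/GAPDH/POLR2A, and fitted bidirectionally relative to vehicle.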

Read-out in assay [5]: Alpha-fetoprotein (AFP) gene, AFP (gene 174)
Kind of assay: LTEA_HepaRG_AFP: Life Technologies and Expression Analysis (LTEA) Assay for Alpha-fetoprotein (AFP) gene using HepaRG (AID 2283472). The method in brief: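 Differentiated human HepaRG cells exposed 48 h in serum-free induction medium, 8-point half-log series from 100 uM in 0.5% DMSO, duplicate. AFP mRNA by qRT-PCR, normalized to ACTB, GAPDH, POLR2A; bidirectional fit vs DMSO.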

Read-out in assay [6]: BCL2L11 (gene 10018)
Kind of assay: LTEA_HepaRG_BCL2L11: Life Technologies and Expression Analysis (LTEA) Assay for Bcl-2 (BCL2L11) gene using HepaRG (AID 2283473). The method in brief: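 BCL2L11 transcript levels are measured by Fluidigm qRT-PCR, normalized to three housekeeping genes. HepaRG cultures were plated 48 h, then treated 48 h with test chemical (top 100 uM, half-log, 0.5% DMSO vehicle); curves were fitted bidirectionally against DMSO.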

Read-out in assay [7]: Apolipoprotein A-V (APOA5) gene, APOA5 (gene 116519)
Kind of assay: LTEA_HepaRG_APOA5: Life Technologies and Expression Analysis (LTEA) Assay for Apolipoprotein A-V (APOA5) gene using HepaRG (AID 2283474). The method in brief: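 APOA5 transcript levels were quantified by qRT-PCR, normalized to three housekeeping genes, after 48 h chemical treatment of HepaRG cells (8 points, 100 uM maximum, half-log steps, 0.5% DMSO). Curves fitted in both directions against vehicle.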

Read-out in assay [8]: Apoptosis regulator Bcl-2 (Homo sapiens) (UniProt P10415)
In words: LTEA_HepaRG_BCL2: Life Technologies and Expression Analysis (LTEA) Assay for Bcl-2 gene using HepaRG (AID 2283475). An outline of the steps:
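Differentiated human HepaRG cells in serum-free induction medium exposed 48 h, in duplicate, to 8-point half-log series from 100 uM in 0.5% DMSO. BCL2 mRNA by qRT-PCR (TaqMan/Fluidigm), normalized to ACTB, GAPDH, POLR2A; bidirectional fit against DMSO.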

Read-out in assay [9]: Bcl-2 (BID) gene, BID (gene 637)
Kind of assay: LTEA_HepaRG_BID: Life Technologies and Expression Analysis (LTEA) Assay for Bcl-2 (BID) gene using HepaRG (AID 2283476). The method in brief:
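Gene expression by qRT-PCR in HepaRG cells after 48 h exposure, duplicate wells, eight half-log concentrations topping at 100 uM in 0.5% DMSO. Normalized to ACTB, GAPDH, POLR2A; bidirectional fitting relative to DMSO.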

Read-out in assay [10]: Caspase-3 (Homo sapiens) (UniProt P42574)
Kind of assay: LTEA_HepaRG_CASP3: Life Technologies and Expression Analysis (LTEA) Assay for cysteine-aspartic acid protease (CASP3) using HepaRG (AID 2283477). An outline of the steps:
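Expression of CASP3 was quantified by TaqMan qRT-PCR against three housekeeping genes (ACTB, GAPDH, POLR2A), bidirectionally versus 0.5% DMSO. HepaRG cultures received compounds in duplicate, top 100 uM with half-log steps, for 48 h in serum-free induction medium.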

Read-out in assay [11]: Cytochrome P450 (CYP24A1), CYP24A1 (gene 1591)
Kind of assay: LTEA_HepaRG_CYP24A1: Life Technologies and Expression Analysis (LTEA) Assay for Cytochrome P450 (CYP24A1) using HepaRG (AID 2283478). An outline of the steps:
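mRNA of CYP24A1 quantified by TaqMan qRT-PCR (ACTB/GAPDH/POLR2A normalization) after 48 h chemical exposure of HepaRG cells, top concentration 100 uM, half-log steps, 0.5% DMSO vehicle, duplicates. Curves fitted bidirectionally against DMSO baseline.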

Read-out in assay [12]: Cytochrome P450 (CYP1A2), CYP1A2 (gene 1544)
In words: LTEA_HepaRG_CYP1A2: Life Technologies and Expression Analysis (LTEA) Assay for Cytochrome P450 (CYP1A2) using HepaRG (AID 2283479). An outline of the steps: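 CYP1A2 transcript measured by TaqMan qRT-PCR against three housekeeping genes after 48-hour chemical exposure of HepaRG cells. Eight-point half-log series topping at 100 uM in 0.5% DMSO, duplicates; gain or loss fitted relative to vehicle.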

Read-out in assay [13]: cysteine-aspartic acid protease (CASP8), CASP8 (gene 841)
In words: LTEA_HepaRG_CASP8: Life Technologies and Expression Analysis (LTEA) Assay for cysteine-aspartic acid protease (CASP8) using HepaRG (AID 2283480). The method in brief: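 Differentiated human HepaRG cells, plated 48 h then switched to serum-free induction medium, were exposed in duplicate for 48 h to 8 half-log concentrations up to 100 uM in 0.5% DMSO. CASP8 mRNA was quantified by qRT-PCR, normalized to ACTB/GAPDH/POLR2A.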

Read-out in assay [14]: Cytochrome P450 (CYP2B6), CYP2B6 (gene 1555)
Kind of assay: LTEA_HepaRG_CYP2B6: Life Technologies and Expression Analysis (LTEA) Assay for Cytochrome P450 (CYP2B6) using HepaRG (AID 2283481). The method in brief: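 CYP2B6 transcript level quantified by qRT-PCR against three housekeeping genes, fitted bidirectionally relative to DMSO. HepaRG cultures received chemicals for 48 h, 8-point half-log series from 100 uM in 0.5% DMSO, duplicate wells, serum-free induction medium.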

Read-out in assay [15]: Cytochrome P450 2C19 (Homo sapiens) (UniProt P33261)
In words: LTEA_HepaRG_CYP2C19: Life Technologies and Expression Analysis (LTEA) Assay for CYP2C19 using HepaRG (AID 2283482). The method in brief:
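CYP2C19 transcript levels by qRT-PCR, normalized to three housekeeping genes, in HepaRG cells after 48 h chemical exposure. Eight-point half-log series topping at 100 uM, 0.5% DMSO vehicle. Increases and decreases both fitted against DMSO.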

Read-out in assay [16]: CYP2C8 (gene 1558)
Kind of assay: LTEA_HepaRG_CYP2C8: Life Technologies and Expression Analysis (LTEA) Assay for CYP2C8 using HepaRG (AID 2283483). An outline of the steps: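 Differentiated human HepaRG cells were exposed for 48 h in serum-free induction medium to eight half-log concentrations up to 100 uM in 0.5% DMSO, in duplicate. CYP2C8 mRNA was measured by TaqMan qRT-PCR, normalized to ACTB, GAPDH and POLR2A, and fitted bidirectionally against DMSO.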

Read-out in assay [17]: CYP2C9 (gene 1559)
In words: LTEA_HepaRG_CYP2C9: Life Technologies and Expression Analysis (LTEA) Assay for CYP2C9 using HepaRG (AID 2283484). An outline of the steps:
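Differentiated human HepaRG cells were exposed 48 h in serum-free induction medium to eight half-log concentrations up to 100 uM in 0.5% DMSO. CYP2C9 mRNA was measured by qRT-PCR, normalized to ACTB, GAPDH and POLR2A, and fitted bidirectionally against DMSO.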

Read-out in assay [18]: CYP2E1 (gene 1571)
In words: LTEA_HepaRG_CYP2E1: Life Technologies and Expression Analysis (LTEA) Assay for CYP2E1 using HepaRG (AID 2283485). An outline of the steps:
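HepaRG cells, plated 48 h, then exposed 48 h in serum-free induction medium to eight half-log concentrations from 100 uM in 0.5% DMSO, duplicate. CYP2E1 mRNA by qRT-PCR, normalized to ACTB/GAPDH/POLR2A; bidirectional fit versus DMSO.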

Read-out in assay [19]: CYP4A11 (gene 1579)
Kind of assay: LTEA_HepaRG_CYP4A11: Life Technologies and Expression Analysis (LTEA) Assay for CYP4A11 using HepaRG (AID 2283486). An outline of the steps: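 Readout is CYP4A11 transcript level by qRT-PCR, normalized to three housekeeping genes and fitted bidirectionally against 0.5% DMSO. Human HepaRG cells were treated 48 h, in duplicate, with an 8-point half-log series topping at 100 uM.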

Read-out in assay [20]: Cytochrome P450 3A4 (Homo sapiens) (UniProt P08684)
Kind of assay: LTEA_HepaRG_CYP3A4: Life Technologies and Expression Analysis (LTEA) Assay for CYP3A4 using HepaRG (AID 2283487). An outline of the steps: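 In a human hepatic line (HepaRG), duplicate wells were treated 48 h with up to 100 uM chemical in half-log dilutions. Endpoint: CYP3A4 mRNA induction or loss relative to 0.5% DMSO vehicle, by qRT-PCR.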

Activity calls are given as the source filed them. The calls were made as follows: active = hit-call score of the fitted dose curve at least 0.9, where 1 is the maximum; inactive = score below 0.9.

Caspase-3 (Homo sapiens), sequence (P42574 whole entry, looked up): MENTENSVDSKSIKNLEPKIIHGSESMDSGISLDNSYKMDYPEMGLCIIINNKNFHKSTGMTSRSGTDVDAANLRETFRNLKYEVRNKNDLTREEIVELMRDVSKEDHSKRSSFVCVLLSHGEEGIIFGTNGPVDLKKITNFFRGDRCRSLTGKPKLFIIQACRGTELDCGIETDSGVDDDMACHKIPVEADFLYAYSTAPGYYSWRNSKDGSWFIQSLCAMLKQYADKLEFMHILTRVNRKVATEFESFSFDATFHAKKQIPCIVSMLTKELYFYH
Apoptosis regulator Bcl-2 (Homo sapiens), sequence (P10415 whole entry, looked up): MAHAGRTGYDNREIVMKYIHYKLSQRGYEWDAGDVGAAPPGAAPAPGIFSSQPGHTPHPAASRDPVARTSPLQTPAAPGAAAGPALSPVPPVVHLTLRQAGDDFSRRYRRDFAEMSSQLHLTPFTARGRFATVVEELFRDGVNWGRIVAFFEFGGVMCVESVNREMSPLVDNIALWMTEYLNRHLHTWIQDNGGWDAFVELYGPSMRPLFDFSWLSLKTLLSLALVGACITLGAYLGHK
Cytochrome P450 2C19 (Homo sapiens), sequence (P33261 whole entry, looked up): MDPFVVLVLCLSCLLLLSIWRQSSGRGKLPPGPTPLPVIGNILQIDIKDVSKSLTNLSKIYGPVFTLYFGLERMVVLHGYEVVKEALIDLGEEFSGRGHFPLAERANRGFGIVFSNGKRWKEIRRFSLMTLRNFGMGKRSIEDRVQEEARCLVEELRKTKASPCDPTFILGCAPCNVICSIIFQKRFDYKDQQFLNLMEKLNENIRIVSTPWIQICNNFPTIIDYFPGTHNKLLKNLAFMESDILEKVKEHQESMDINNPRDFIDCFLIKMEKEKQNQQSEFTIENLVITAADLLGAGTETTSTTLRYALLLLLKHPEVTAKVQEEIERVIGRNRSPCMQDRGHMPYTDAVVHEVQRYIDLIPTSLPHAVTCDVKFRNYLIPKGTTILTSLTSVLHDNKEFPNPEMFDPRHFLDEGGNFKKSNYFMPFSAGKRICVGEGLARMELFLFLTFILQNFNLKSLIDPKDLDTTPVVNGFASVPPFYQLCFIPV
Cytochrome P450 3A4 (Homo sapiens), sequence (P08684 whole entry, looked up): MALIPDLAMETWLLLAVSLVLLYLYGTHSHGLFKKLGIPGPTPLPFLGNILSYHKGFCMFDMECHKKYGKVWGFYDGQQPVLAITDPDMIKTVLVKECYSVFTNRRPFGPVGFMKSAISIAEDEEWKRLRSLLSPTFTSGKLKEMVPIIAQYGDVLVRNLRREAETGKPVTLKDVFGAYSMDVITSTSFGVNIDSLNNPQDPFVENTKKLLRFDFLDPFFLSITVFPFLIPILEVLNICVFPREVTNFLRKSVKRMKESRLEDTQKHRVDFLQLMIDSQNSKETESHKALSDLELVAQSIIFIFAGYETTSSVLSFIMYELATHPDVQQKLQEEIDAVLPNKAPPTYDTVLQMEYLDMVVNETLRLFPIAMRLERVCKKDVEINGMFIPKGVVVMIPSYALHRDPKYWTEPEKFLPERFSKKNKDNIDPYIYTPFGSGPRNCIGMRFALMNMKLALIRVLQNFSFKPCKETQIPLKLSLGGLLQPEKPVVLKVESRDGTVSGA

With `CCOP(=S)(OCC)SCCSCC`, the outcome in [1], in [2], in assay [3], in [4], in assay [5] and in [6] was inactive. Moreover, the compound was called inactive in assay [7], in assay [8], in assay [9], in assay [10], in assay [11] and in [12]. In addition, the compound was classed as inactive in [13], in assay [16], in assay [17], in assay [18] and in assay [19]. Also, the AC50 was 7.58 µM (active) in assay [14], 22.2 µM (active) in [15] and 22.2 µM (active) in assay [20].

For `CCCSP(=O)(OCC)SCCC`, the call in assay [1], in assay [2], in assay [3], in assay [5], in assay [6] and in [8] was inactive. For the same compound, the result in assay [9], in assay [10], in assay [11], in [12], in [13] and in assay [15] was inactive. In addition, the result in assay [17] and in [19] was inactive. The half-maximal activity concentration (AC50) in assay [7] is 12.9 µM (active); in assay [14] it was 2.48 µM (active); in [16] it was 5.47 µM (active); in assay [18], 25.8 µM (active).

Consider `CNC(=O)ON=C(SC)C(=O)N(C)C`, for which the result in assay [2], in [3], in assay [4], in assay [5], in [6] and in [7] was inactive. The result in [8], in assay [9], in [10], in assay [11], in [12] and in assay [14] was inactive. For the same compound, the result in assay [15], in assay [17], in [18], in assay [19] and in [20] was inactive. For the same compound, the AC50 in assay [13] was 0.369 µM (active); in assay [16] it was 0.0994 µM (active).

The values are drawn from PubChem BioAssay (EPA / NIEHS).
